{"source": "PubChem BioAssay (EPA / NIEHS)", "note": "Some compounds were tested as several samples or in several runs, with calls that do not always agree. The source made the active and inactive calls. Rule for the calls: active = hit-call score of the fitted dose curve at least 0.9, where 1 is the maximum; inactive = score below 0.9."}
{"read-out": "Plasminogen activator inhibitor-1 (PAI1), SERPINE1 (gene 5054)", "assay": "BSK_BE3C_PAI1: BioMAP Diversity Plus: BE3C Assay for Plasminogen activator inhibitor-1 (PAI1) Biomarker Activity (AID 2283037)", "settings": "primary human bronchial epithelial cells; actives raise or lower the signal", "description": "BSK_BE3C is a cell-based, multiplexed-readout assay that uses bronchial epithelial cell, a human lung primary cell, with measurements taken at 24 hours after chemical dosing in a 96-well plate.BSK_BE3C_PAI1 is an assay component measured in the BSK_BE3C assay. It measures PAI-1 antibody related to regulation of gene expression using ELISA technology.Data from the assay component BSK_BE3C_PAI1 was analyzed into 1 assay endpoint. This assay endpoint, BSK_BE3C_PAI1, was analyzed with bidirectional fitting relative to DMSO as the negative control and baseline of activity. Using a type of binding reporter, gain or loss-of-signal activity can be used to understand changes in the signaling as they relate to the gene SERPINE1. Furthermore, this assay endpoint can be referred to as a primary readout, because this assay has produced multiple assay endpoints where this one serves a signaling function. To generalize the intended target to other relatable targets, this assay endpoint is annotated to the cytokine intended target family, where the subfamily is plasmogen activator inhibitor.\nThe levels of cell surface (or secreted, indicated by the prefix \"s\") biomarker endpoints were measured by ELISA. Overt cytotoxicity to cells in confluent adherent cultures (all systems other than the BT system) was assessed by measuring total protein levels using sulforhodamine B (SRB) staining in parallel cultures at the time of biomarker measurements, indicated as SRB endpoints. For proliferation assays for adherent cell types, individual cell types are cultured at sub-confluence and relative cell numbers quantified by SRB staining at time points optimized for each system (48 h: 3C and CASM3C systems; 72 h: BT and HDF3CGF systems; 96 h: SAg system). SRB was performed by staining cells with 0.1% SRB after fixation with 10% TCA and reading wells at 560 nm.Viability and proliferation of PBMC (T cells) was quantified by Alamar Blue reduction for the SAg and BT systems. For PBMC viability (referred to as PBMC Cytotoxicity within the assay endpoint names), cells were plated (75,000/well in a 96-well plate) and then chemical samples added for 1 h before addition of activators, SEB and TSST-1 (20 ng/mL final concentration each). Cells were incubated for 90 h. Then, Alamar Blue (20 uL/well) (Invitrogen, Cat DAL1100) was added for 6 h, and the plates were read with a fluorescence microplate reader at 546/580 nm (excitation/emission). For PBMC proliferation, cells were plated and activated as above but incubated for only 16 h prior to addition of Alamar Blue. Plates were read after 6 h."}
{"smiles": "CNC(=S)S", "outcome": "inactive"}
{"smiles": "Cc1ccc(-c2c(Cl)nc(C#N)n2S(=O)(=O)N(C)C)cc1", "AC50": "3.97 µM (active)"}
{"smiles": "N#Cc1cc(Br)c(O)c(Br)c1", "AC50": "12.8 µM (active)"}
{"smiles": "CCCN(CCC)c1c([N+](=O)[O-])cc(S(N)(=O)=O)cc1[N+](=O)[O-]", "AC50": "34.2 µM (active) [middle of 4 runs]"}
{"smiles": "COc1cnc(OC)n2nc(NS(=O)(=O)c3c(OCC(F)F)cccc3C(F)(F)F)nc12", "AC50": "0.0487 µM (active)", "outcome": "inactive"}
{"smiles": "CCCCNC(=O)OCC#CI", "AC50": "30.1 µM (active)"}
{"smiles": "COC(=O)C(C)Oc1ccc(Oc2ccc(Cl)cc2Cl)cc1", "note": "(stereo not given)", "AC50": "32.5 µM (active)", "outcome": "inactive"}
{"smiles": "CON(C)C(=O)Nc1ccc(Cl)c(Cl)c1", "outcome": "inactive"}
{"smiles": "Cc1c(F)c(F)c(COC(=O)C2C(/C=C(\\Cl)C(F)(F)F)C2(C)C)c(F)c1F", "note": "(stereo not given)", "outcome": "inactive"}
{"smiles": "COc1nc(C)nc(NC(=O)NS(=O)(=O)c2ccccc2CCC(F)(F)F)n1", "outcome": "inactive"}
{"smiles": "CC(Oc1ccc(Cl)cc1Cl)C(=O)O", "note": "(stereo not given)", "outcome": "inactive"}
{"smiles": "CC(C)(C)c1ccc(CSc2cnn(C(C)(C)C)c(=O)c2Cl)cc1", "AC50": "14.2 µM (active)"}
{"smiles": "OC(c1ccc(Cl)cc1)(c1cncnc1)c1ccccc1Cl", "note": "(stereo not given)", "outcome": "inactive"}
{"smiles": "CCOC(=O)CC(SP(=S)(OC)OC)C(=O)OCC", "note": "(stereo not given)", "outcome": "inactive"}
{"smiles": "COC(=O)N(OC)c1ccccc1COc1ccn(-c2ccc(Cl)cc2)n1", "AC50": "5.65 µM (active)"}
{"smiles": "COc1nc(C)nc(NC(=O)NS(=O)(=O)c2ccccc2Cl)n1", "outcome": "inactive"}
{"smiles": "C=CCC1=C(C)C(OC(=O)C2C(C=C(C)C)C2(C)C)CC1=O", "note": "(stereo not given)", "outcome": "inactive"}
{"smiles": "COc1nc(NC(C)C)nc(NC(C)C)n1", "outcome": "inactive"}
{"smiles": "CCCCNC(=O)n1c(NC(=O)OC)nc2ccccc21", "outcome": "inactive"}
{"smiles": "C=CC1(C)OC(=O)N(c2cc(Cl)cc(Cl)c2)C1=O", "note": "(stereo not given)", "outcome": "inactive"}
{"smiles": "CCOC(=O)C(Cl)Cc1cc(-n2nc(C)n(C(F)F)c2=O)c(F)cc1Cl", "note": "(stereo not given)", "outcome": "inactive"}
{"smiles": "CCON=C(CC)C1=C(O)CC(c2c(C)cc(C)cc2C)CC1=O", "note": "(stereo not given)", "outcome": "inactive"}
{"smiles": "CC(C)Oc1cc(-n2nc(C(C)(C)C)oc2=O)c(Cl)cc1Cl", "AC50": "20 µM (active)"}
{"smiles": "CO/C=C(/C(=O)OC)c1ccccc1Oc1cc(Oc2ccccc2C#N)ncn1", "outcome": "inactive", "AC50": "21.1 µM (active)"}
{"smiles": "N#CC(CCc1ccc(Cl)cc1)(Cn1cncn1)c1ccccc1", "note": "(stereo not given)", "outcome": "inactive"}
{"smiles": "CN(C)C(=S)SSC(=S)N(C)C", "AC50": "27.1 µM (active)"}
{"smiles": "N#Cc1nn(-c2c(Cl)cc(C(F)(F)F)cc2Cl)c(N)c1S(=O)C(F)(F)F", "note": "(stereo not given)", "AC50": "20 µM (active)"}
{"smiles": "C#CCOS(=O)OC1CCCCC1Oc1ccc(C(C)(C)C)cc1", "note": "(stereo not given)", "AC50": "18.4 µM (active)"}
{"smiles": "C=CCC1=C(C)[C@@H](OC(=O)[C@@H]2[C@@H](C=C(C)C)C2(C)C)CC1=O", "AC50": "29.5 µM (active)"}
{"smiles": "Oc1ccccc1-c1ccccc1", "outcome": "inactive"}
{"smiles": "CS/C(C)=N/OC(=O)N(C)SN(C)C(=O)O/N=C(\\C)SC", "outcome": "inactive"}
{"smiles": "COC(=O)c1ccccc1C(=O)OC", "outcome": "inactive"}
{"smiles": "O=C(Nc1ccccc1)Nc1ccnc(Cl)c1", "outcome": "inactive"}
{"smiles": "CCCCC(CC)COC(=O)c1ccccc1C(=O)OCC(CC)CCCC", "note": "(stereo not given)", "outcome": "inactive"}
{"smiles": "CCCC1COC(Cn2cncn2)(c2ccc(Cl)cc2Cl)O1", "note": "(stereo not given)", "outcome": "inactive"}
{"smiles": "COC(=O)C=C(C)OP(=O)(OC)OC", "outcome": "inactive"}
{"smiles": "O=C(O)c1nc(Cl)ccc1Cl", "outcome": "inactive"}
